Out of some 2,400 compounds screened, about 750 (31%) were called active.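 How the source made its calls: active means median signal gain over dofetilide-blocked control wells reaching their mean plus 3 SD, so readout 1 at least 0; inactive means the rest.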 Some of the results follow.

The target of the assay is Voltage-gated inwardly rectifying potassium channel KCNH2 (Homo sapiens) (UniProt Q12809). As to the kind of experiment: hERG protection against dofetilide inhibition, confirmation, cell-based, thallium flux, duplicate retest, dofetilide IC70 (AID 1835). Particulars: hERG cell line, FluxOR thallium flux, dofetilide-blocked; at 10 µM; active compounds read high. (The hERG channel carries a current that helps repolarise heart muscle cells.)
Sequence of Voltage-gated inwardly rectifying potassium channel KCNH2 (Homo sapiens) (Q12809 whole entry, looked up): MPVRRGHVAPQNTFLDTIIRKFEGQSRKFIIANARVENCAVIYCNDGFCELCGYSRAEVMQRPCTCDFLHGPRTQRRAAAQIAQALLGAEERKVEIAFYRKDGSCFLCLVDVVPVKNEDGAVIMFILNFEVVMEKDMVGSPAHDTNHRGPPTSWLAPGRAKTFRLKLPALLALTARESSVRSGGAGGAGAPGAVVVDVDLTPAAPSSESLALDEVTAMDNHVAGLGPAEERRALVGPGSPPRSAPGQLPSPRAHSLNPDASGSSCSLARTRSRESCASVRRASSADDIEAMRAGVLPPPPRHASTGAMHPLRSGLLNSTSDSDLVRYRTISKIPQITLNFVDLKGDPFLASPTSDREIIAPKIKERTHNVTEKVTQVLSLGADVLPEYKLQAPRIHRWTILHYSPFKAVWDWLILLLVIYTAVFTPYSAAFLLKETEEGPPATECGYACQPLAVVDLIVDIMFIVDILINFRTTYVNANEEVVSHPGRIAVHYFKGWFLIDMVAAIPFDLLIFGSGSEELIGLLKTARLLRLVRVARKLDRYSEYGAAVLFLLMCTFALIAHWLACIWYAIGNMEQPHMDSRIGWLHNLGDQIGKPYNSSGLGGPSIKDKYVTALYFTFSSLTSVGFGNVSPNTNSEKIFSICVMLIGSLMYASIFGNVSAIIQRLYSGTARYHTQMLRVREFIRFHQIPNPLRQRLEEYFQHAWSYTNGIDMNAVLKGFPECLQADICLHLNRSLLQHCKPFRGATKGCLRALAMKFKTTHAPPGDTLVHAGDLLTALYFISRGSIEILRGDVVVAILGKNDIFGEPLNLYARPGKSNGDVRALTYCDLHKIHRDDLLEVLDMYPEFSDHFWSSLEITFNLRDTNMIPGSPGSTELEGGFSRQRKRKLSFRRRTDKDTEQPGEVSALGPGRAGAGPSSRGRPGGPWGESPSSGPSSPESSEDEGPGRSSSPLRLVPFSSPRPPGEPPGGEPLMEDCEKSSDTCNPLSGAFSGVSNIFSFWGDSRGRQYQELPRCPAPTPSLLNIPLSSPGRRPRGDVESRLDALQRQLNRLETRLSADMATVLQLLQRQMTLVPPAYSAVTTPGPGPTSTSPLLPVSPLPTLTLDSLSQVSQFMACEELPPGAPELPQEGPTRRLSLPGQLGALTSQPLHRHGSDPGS
On to `O=c1oc2ccccc2c(Cl)c1CN1CCCCC1`, for which the activity increase over dofetilide control, less the hit threshold was 2% (active).
Consider `O=c1c2ccc(Cl)cc2[nH]c(=S)n1CCC1=CCCCC1`, for which the activity increase over dofetilide control, less the hit threshold is 42% (active).
The result for `O=C1CC(c2ccco2)CC2=C1C1c3ccccc3C(=O)N1c1ccccc1N2` (configuration not stated) reads -3% (inactive); that for `NS(=O)(=O)c1ccc(NC(=O)c2ccc(S(=O)(=O)N3CCc4ccccc43)cc2)cc1`, -1% (inactive).
The figure for `CCC(=O)Nc1cc(-c2nnc(OC)c3ccccc23)ccc1N1CCOCC1` is -1% (inactive).
Turning to `CC(=O)/C=C1/C(=O)Nc2ccccc21`, the activity increase over dofetilide control, less the hit threshold is -39% (inactive).
The result for `O=C(Nc1ccccc1)O/N=C/c1ccncc1` reads -7% (inactive); that for `COc1cc(NC(=O)c2ccccc2OCc2ccccc2)cc(OC)c1OC`, -16% (inactive); that for `Cn1c2ccccc2c(=O)c2c(=O)n(Cc3ccco3)c(-c3ccc(Cl)cc3Cl)nc21`, -10% (inactive).
The figure for `O=C(O)CCSc1ncnc2sc(-c3ccccc3)cc12` is 9% (active); for `CC(Oc1ccc(Cl)cc1)/C(N)=N/O` (configuration not stated) it is -20% (inactive).
With `CC1Cc2ccccc2N1C(=S)NC(=O)c1ccc(Cl)cc1Cl` (configuration not stated), the activity increase over dofetilide control, less the hit threshold was 55% (active).
For the molecule `Cc1ccc(NC(=O)c2ccc(NC3=NC4CS(=O)(=O)CC4S3)cc2)cc1` (configuration not stated), the activity increase over dofetilide control, less the hit threshold was -14% (inactive).
Turning to `CC1CCCCC1NC(=S)NC(=O)c1cccs1` (configuration not stated), the activity increase over dofetilide control, less the hit threshold was 44% (active).
The result for `O=[N+]([O-])C1=CC=C2C(=NC3(CCCCC3)N2O)C1=NC1CCCCC1` reads -15% (inactive).
As for `N/C(=N\OS(=O)(=O)c1cccc([N+](=O)[O-])c1)c1ccncc1`, the activity increase over dofetilide control, less the hit threshold was 1% (active).
The figure for `O=C(CCN1C(=O)/C(=C\C=C\c2ccccc2)SC1=S)Nc1ccc(C(=O)O)cc1` is 26% (active); for `CN(C(=S)NC(=O)c1ccc(F)cc1)C1CCCCC1` it is 6% (active).
Regarding `CN(C(=S)NC(=O)c1ccccc1)C1CCCCC1`, the activity increase over dofetilide control, less the hit threshold was 16% (active).
The result for `Cc1nn(CCC(=O)NNC(=S)Nc2ccc(F)cc2)c(C)c1[N+](=O)[O-]` reads -24% (inactive); that for `CN(C)c1ccc(NC(=O)CCCc2ccccc2)cc1`, -19% (inactive).
The figure for `O=c1ccc(N=Nc2ccccc2)ccc1O` is 68% (active); for `Cc1ccccc1NC(=O)CN1C(=O)S/C(=C\c2ccc(-c3cccc(C(=O)O)c3C)o2)C1=O` it is 19% (active); for `Cc1c(C(=O)NNC(=O)c2ccncc2)oc2ccc(Br)cc12` it is -12% (inactive).
The figure for `COCCOC(=O)C1=C(C)Nc2ncnn2C1c1ccc(F)cc1` (configuration not stated) is -26% (inactive).
On to `COc1ccc2nc(N3CCCCC3)c(/C=C3\SC(=S)NC3=O)cc2c1`, for which the activity increase over dofetilide control, less the hit threshold was 3% (active).
On to `O=C1c2cccc3cccc(c23)C(=O)C1(O)O`, for which the activity increase over dofetilide control, less the hit threshold is -24% (inactive).
The result for `Cc1cccc(-n2c(=S)[nH]c3sc4c(c3c2=O)CCc2ccccc2-4)c1` reads -6% (inactive); that for `COc1ccc(CC(=O)Nc2ccccc2Oc2ccccc2)cc1`, -13% (inactive).
The figure for `O=C(Nc1ccc(NC(=O)C2CC2)nc1)c1cccs1` is -21% (inactive); for `O=C(Nc1nnc(-c2ccc3c(c2)CCCC3)o1)C1COc2ccccc2O1` (configuration not stated) it is -12% (inactive); for `COC(=O)c1c(NS(=O)(=O)c2ccc3ccccc3c2)sc2c1CCCC2` it is 29% (active).
The figure for `C=CCN(CC=C)C(=S)NC(=O)c1ccc([N+](=O)[O-])cc1` is 56% (active); for `CCCOc1ccc(C(=O)NNC(=S)NC(=O)c2ccco2)cc1` it is -41% (inactive); for `COc1cc(NC(=O)c2ccccc2)c(OC)cc1NC(=O)Cc1ccc(Br)cc1` it is 12% (active).
In the case of `CCc1noc(C)c1C(=O)N1CCCC(N2CCN(c3ccccc3F)CC2)C1` (configuration not stated), the activity increase over dofetilide control, less the hit threshold was -1% (inactive).
The result for `COc1ccc(-c2cc(C(=O)N3CCCC3)no2)cc1OC` reads 0% (inactive); that for `COc1ccc(-n2cnc3ccccc3c2=O)c([N+](=O)[O-])c1`, -9% (inactive); that for `Cc1ccc(/C(O)=C2\C(=O)C(=O)N(Cc3cccnc3)C2c2ccccc2[N+](=O)[O-])cc1` (configuration not stated), -26% (inactive).
The result for `COc1ccc(CCNC(=O)CSc2ccc3nnc(CCNC(=O)c4ccccc4)n3n2)cc1OC` reads -13% (inactive).
Consider `Clc1ccc(Nc2ccc(Cl)nn2)cc1`, for which the activity increase over dofetilide control, less the hit threshold is -6% (inactive).
The result for `C=CCn1c(=S)[nH]c2ccc(Br)cc2c1=O` reads 10% (active).
Take `COc1ccc(NS(=O)(=O)c2ccc3ccccc3c2)c2ncccc12`: the activity increase over dofetilide control, less the hit threshold was -20% (inactive).
The result for `O=C(c1ccc(Cl)c(S(=O)(=O)N2CCCC2)c1)N1CCN(c2ccccc2F)CC1` reads -1% (inactive); that for `CN1CCN(c2nnc(-c3cccs3)c3ccccc23)CC1`, -13% (inactive); that for `Cn1cc([N+](=O)[O-])c(C(=O)N/N=C\c2c[nH]c3ccccc23)n1`, -7% (inactive).
The result for `CS(=O)(=O)N(Cc1ccccc1)c1ccc(C(=O)Nc2ccc(C(N)=O)cc2)cc1` reads 82% (active); that for `CC1Cc2cc(S(=O)(=O)NCc3ccccc3)ccc2N1C(=O)C1CCC1` (configuration not stated), -22% (inactive).
As to `CC(C)(C)OC(=O)C(Cl)(C(=O)OC(C)(C)C)c1ccc2nnnn2n1`, the activity increase over dofetilide control, less the hit threshold was -27% (inactive).
For `CC/C(=N\NC(=S)Nc1cccc(C)c1)c1ccccc1`, the activity increase over dofetilide control, less the hit threshold was -1% (inactive).
The result for `Cc1ccc(NC(=O)c2cc(NC(=O)/C=C\C(=O)O)ccc2N2CCCCC2)cc1` reads -11% (inactive); that for `CCN(CC)S(=O)(=O)c1cc(OC)ccc1N=Nc1ccc(O)c2ncccc12`, 27% (active); that for `COC(=O)c1ccccc1NC(=O)C1CCCN(S(C)(=O)=O)C1` (configuration not stated), -17% (inactive).
In the case of `COc1cc(/C=C2/C(=O)NN(c3ccccc3)C2=O)cc(Br)c1O`, the activity increase over dofetilide control, less the hit threshold is -25% (inactive).
The result for `N#Cc1c(NC(=O)c2cc(-n3cnnc3)ccc2Cl)sc2c1CCCC2` reads 5% (active); that for `COc1ccc(NC(=S)NC(=O)c2ccc(Br)o2)cc1`, 13% (active).
`O=C(CCC1CCCC1)NNC(=O)c1cccc(Cl)c1`: the activity increase over dofetilide control, less the hit threshold was -7% (inactive).
The figure for `O=C(COc1ccc(Cl)cc1)NNC(=O)C(=O)NC1CCCCC1` is -9% (inactive); for `Clc1cccc(OCCCN2CCCC2)c1Cl` it is 2% (active).
The figure for `Cc1ccc(/C=N/NC(=O)c2cc3ccccc3cc2O)o1` is 37% (active); for `CC(=O)OCC1O[C@@H](O[C@@H]2C[C@H]3C(C)(C)[C@H](OC(C)=O)CC[C@]3(C)[C@H]3CC[C@]45C[C@]4(CC[C@H]5[C@@H](C)C[C@@H](O)[C@H](O)C(C)(C)O)[C@@]32C)[C@H](O)[C@@H](O)[C@@H]1O` (some centres not stated) it is 12% (active).
The figure for `COc1cc(/C=C/C(=O)O)ccc1OS(=O)(=O)c1cc(C)ccc1C` is -26% (inactive); for `Cc1ccsc1/C=C1/SC(=O)N(CC(=O)N2CCCC2)C1=O` it is -4% (inactive); for `CCOc1ccccc1NC(=O)C(=O)CC(=O)c1ccc(OC)cc1` it is 16% (active).
With `Cc1ccc(CC23CN4CCN(CC(C4)C2O)C3)c(C)c1` (configuration not stated), the activity increase over dofetilide control, less the hit threshold is -14% (inactive).
For `COc1ccccc1CNC(=O)COC(=O)c1ccccn1`, the activity increase over dofetilide control, less the hit threshold is -13% (inactive).
The result for `COCCNC(=O)C1CC(=O)N(c2ccc(OC)cc2)C1c1ccc(OC)cc1` (configuration not stated) reads -24% (inactive); that for `O=C(CCCc1c[nH]c2ccccc12)Nc1ccc(S(=O)(=O)Nc2ncccn2)cc1`, -19% (inactive); that for `O=C(CSc1ccccc1)N1CCN(S(=O)(=O)c2cccs2)CC1`, -10% (inactive).
As for `CCCC(=O)n1nc(-c2ccccc2)nc1N`, the activity increase over dofetilide control, less the hit threshold was -17% (inactive).
In the case of `CC1CN(S(=O)(=O)c2ccc(-c3nc4ccccc4s3)cc2)CC(C)O1` (configuration not stated), the activity increase over dofetilide control, less the hit threshold was 7% (active).
For `Cc1ccc(S(=O)(=O)c2nnn3c2nc(N2CCOCC2)c2ccccc23)c(C)c1`, the activity increase over dofetilide control, less the hit threshold was -14% (inactive).
With `Cc1ccc(S(=O)(=O)n2cnc3ccccc32)c(C)c1`, the activity increase over dofetilide control, less the hit threshold is -13% (inactive).
The result for `Cn1nc(C(=O)Nc2ccc3c(c2)OCO3)c2ccccc2c1=O` reads -16% (inactive); that for `CCCCCOc1ccc(C2C(C(C)=O)=C(C)Nc3ncnn32)cc1OC` (configuration not stated), -11% (inactive); that for `Cc1cccc(/C=N/Nc2ccc3ccccc3n2)c1`, -3% (inactive).
For `CSc1ccc(S(=O)(=O)N2CCC(C(=O)Nc3ccccc3C(F)(F)F)CC2)cc1`, the activity increase over dofetilide control, less the hit threshold was -17% (inactive).
The result for `CCC1Nc2ncnc(N3CCOCC3)c2N(Cc2ccc(C)cc2)C1=O` (configuration not stated) reads -16% (inactive).
The result for `CC(C)Nc1nc(SCC(N)=O)nc(N2CCOCC2)n1` reads -12% (inactive); that for `COc1cccc(C=NCCCN=Cc2cccc(OC)c2O)c1O`, 9% (active).
For the molecule `Cc1ccc(CNC(=O)CCc2ccc(S(=O)(=O)NCC(C)C)cc2)cc1`, the activity increase over dofetilide control, less the hit threshold was -8% (inactive).
`O=C(NCCCN1CCOCC1)c1ccc(CS(=O)(=O)Cc2ccccc2Cl)o1`: the activity increase over dofetilide control, less the hit threshold is -11% (inactive).
The figure for `COc1ccc(-c2csc(NC(=S)NC(=O)c3ccc4ccccc4c3)n2)cc1OC` is -9% (inactive); for `O=C(NNC(=S)NC(=O)c1sc2ccccc2c1Cl)c1ccc(Cl)cc1` it is 70% (active).
With `COc1cccc(CCNS(=O)(=O)CCNC(=O)c2cccc(OC)c2)c1`, the activity increase over dofetilide control, less the hit threshold was -15% (inactive).
As for `CC1CCN(c2ccc3c(c2)S(=O)(=O)c2ccccc2C3=O)CC1`, the activity increase over dofetilide control, less the hit threshold was -27% (inactive).
Turning to `Cc1ccc(C(C#N)c2ccc3c(C(F)(F)F)cc(C(F)(F)F)nc3n2)cc1` (configuration not stated), the activity increase over dofetilide control, less the hit threshold is 8% (active).
With `Cc1ccccc1OCC(=O)N=Nc1c(O)n(C)c2ccccc12`, the activity increase over dofetilide control, less the hit threshold is -5% (inactive).
The figure for `CCc1ccc2[nH]c(O)c(N=Nc3nc(-c4ccccc4)cs3)c2c1` is -8% (inactive); for `O=C(CSc1cccc2cccnc12)N/N=C/c1cccnc1` it is -19% (inactive).
Regarding `Cc1cc(C)nc(NS(=O)(=O)c2ccc(NC(=O)Cc3ccccc3)cc2)n1`, the activity increase over dofetilide control, less the hit threshold was -5% (inactive).
In the case of `O=C(NCC1CCCO1)c1ccc2c(=O)n(Cc3ccco3)c(SCC(=O)N3CCCC3)nc2c1` (configuration not stated), the activity increase over dofetilide control, less the hit threshold was 0% (inactive).
Take `O=C1NC2(CCCCCC2)C(=O)N1Cc1ccccc1`: the activity increase over dofetilide control, less the hit threshold is -2% (inactive).
The result for `CCC(C)c1ccccc1NC(=S)NC(=O)c1ccco1` (configuration not stated) reads 69% (active).
The figure for `Nc1nc(Br)c2c(F)cccc2c1-c1ccc(Cl)cc1` is -6% (inactive); for `CC/C(=N\NC(=O)c1nnn(-c2nonc2N)c1-c1cccs1)c1ccccc1` it is -4% (inactive); for `CCOc1ccc(NC(=O)C2C(C(=O)O)C3(Cl)C(Cl)=C(Cl)C2(Cl)C3(Cl)Cl)cc1` (configuration not stated) it is -8% (inactive).

(Values after PubChem BioAssay AID1835 (Johns Hopkins Ion Channel Center, 2009).)
